# Bioassay records: PubChem BioAssay, several laboratories
# Sampled rows, rich in hits. Any-hit rate of the full collection: about 3.2%.
# DSG3 Ab inh – human desmoglein-3 autoantibody binding inhibition. actives 0.48% (n = 310,000). P32926. DSG3-coupled beads, scFv-anti-DSG3-GFP binding, flow cytometry; active compounds read low. binding (percent of control), % at 10 µM;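 active = binding more than 3 SD below its plate's average and above zero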;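 also: hits lower antibody fragment binding to DSG3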
# rCAG RNA binder – binds r(CAG) RNA repeats; AID 651821; r(CAG) RNA repeat, TO-PRO-1 dye displacement fluorescence; inhibition, % at 3 µM; actives 1.3% (n = 370,000);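 active = inhibition above the plate cutoff, the mean of all test compounds on that plate plus 3 SD, cut at about 35% in these data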;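 also: 0% = DMSO alone and 100% = 100 µM mitoxantrone as full dye displacement; higher means more dye released from RNA so lower well fluorescence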
# MsrA inhibitor – bovine MsrA inhibition; purified bovine MsrA, absorbance read-out; inhibition, % at 15.5 µM; actives 0.75% (n = 360,000); in the data active = inhibition above about 4.5%;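 also: 0% = vehicle wells with enzyme and 100% = reference inhibitor wells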
# bovine MsrA act – activates bovine MsrA enzyme; actives 0.3% (n = 360,000); activation, % at 10.6 µM; purified bovine MsrA, absorbance read-out; in the data active = activation above about 7.5%;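 also: 0% = vehicle and 100% = reference activator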
# NadD block – NadD (S. aureus) enzyme inhibition; purified NadD enzyme, colorimetric absorbance read-out; inhibition, % at 20 µM; actives 0.78% (n = 360,000); AID 602399; in the data active = inhibition above about 26%
# DAGLB inh – blocks human DAGLB lipase activity; Q8NCG7; HEK293T DAGLB membrane lysate, EnzChek fluorogenic substrate; inhibition, % at 5.17 µM; actives 0.059% (n = 340,000); in the data active = inhibition above about 34%;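 also: 0% = enzyme with vehicle and 100% = wells lacking enzyme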
# Target sequence (Q8NCG7 whole entry, looked up): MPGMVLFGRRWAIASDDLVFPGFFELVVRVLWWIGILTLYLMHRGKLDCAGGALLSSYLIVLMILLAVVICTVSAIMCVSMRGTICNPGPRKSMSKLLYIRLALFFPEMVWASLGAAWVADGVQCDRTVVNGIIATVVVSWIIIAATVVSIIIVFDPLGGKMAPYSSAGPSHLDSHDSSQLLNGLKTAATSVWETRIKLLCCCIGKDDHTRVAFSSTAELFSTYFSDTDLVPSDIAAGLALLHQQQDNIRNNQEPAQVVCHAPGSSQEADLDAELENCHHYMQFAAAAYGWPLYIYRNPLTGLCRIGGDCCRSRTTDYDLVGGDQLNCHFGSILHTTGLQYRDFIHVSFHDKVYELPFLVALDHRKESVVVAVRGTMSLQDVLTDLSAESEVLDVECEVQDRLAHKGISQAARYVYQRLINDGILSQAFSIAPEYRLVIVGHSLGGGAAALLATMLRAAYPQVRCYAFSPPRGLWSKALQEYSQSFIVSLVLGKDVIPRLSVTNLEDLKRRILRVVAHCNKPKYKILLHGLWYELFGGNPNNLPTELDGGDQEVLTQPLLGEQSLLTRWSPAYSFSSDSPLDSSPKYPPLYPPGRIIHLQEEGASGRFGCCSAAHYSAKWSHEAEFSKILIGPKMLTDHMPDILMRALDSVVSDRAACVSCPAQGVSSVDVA
# rCAG binder conf – r(CAG) RNA repeat binding, confirmation; actives 70% (n = 4,300); inhibition, % at 3 µM; AID 652065; shares compounds with rCAG RNA binder; TO-PRO-1 dye displacement fluorescence;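 active = inhibition above a per-plate cutoff, the mean inhibition of sample wells plus 3 SD, cut at about 35% in these data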;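 also: loss of TO-PRO-1 fluorescence as compound displaces dye from 1x1 AA loop RNA; 0% = DMSO only wells and 100% = 100 µM mitoxantrone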
# dCAG dye counter – DNA CAG dye complex inhibition counter-screen; actives 94% (n = 4,300); shares compounds with rCAG RNA binder; inhibition, % at 3 µM; AID 652068; d(CAG) DNA oligo TO-PRO-1 dye displacement, fluorescence;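 active = inhibition above its plate's cutoff, the mean test-well inhibition plus 3 SD, cut at about 4.8% in these data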;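 also: 0% = DNA dye mix with DMSO and 100% = 100 µM mitoxantrone; hits displace the dye from DNA and so lower well fluorescence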
# An asterisk follows results filed as active; x = not tested or not shown; ! = a repeat was not active.
SMILES,DSG3 Ab inh,rCAG RNA binder,MsrA inhibitor,bovine MsrA act,NadD block,DAGLB inh,rCAG binder conf,dCAG dye counter
CC(=O)c1cc(-c2cnn(Cc3ccccc3)c2)c(=O)n2c1CCC2,x,0.0,x,x,x,x,x,x
Cc1oc2c(c(C)cc3oc(=O)c(CC(=O)N[C@@H](C)C(=O)O)c(C)c32)c1C,96.2,17.9,1.6,0.1,-1.2,-0.9,x,x
CC(=O)c1c(O)c(C)c(O)c2c1OC1=CC(=O)C(C(C)=O)C(=O)[C@@]12C (stereo partly specified),94.7,41.7*,2.5,-9.5,-5.6,0.6,14.2,3.2
COc1ccc(-c2nnc(NC(=O)c3ccc(S(=O)(=O)N4COCC4(C)C)cc3)o2)cc1,x,46.4*,2.5,-1.7,20.7,3.3,54.3*,15.3*
O=C(CCN1C(=O)/C(=C/c2ccc(Cl)cc2)SC1=S)Nc1ccc(C(=O)O)cc1,105.3,3.5,-0.3,-5.8,24.6,-0.1,x,x
Cc1nnc(SC(C)C(=O)NC2CCCCC2)[nH]c1=O (stereo unspecified),98.3,0.1,-0.2,-0.8,8.2,2.1,x,x
COc1ccc(C#CCN(C)/C(N)=N/C(=O)OCc2ccccc2)cc1,x,-1.8,x,x,x,x,x,x
COc1cc(C2c3c([nH]c(=O)[nH]c3=O)Nc3ccc4ccccc4c32)cc(OC)c1OC (stereo unspecified),102.8,42.4*,0.0,-8.8,6.9,5.7,30.4,10.2*
O=C(O)c1ccccc1-c1ccccc1C(=O)Nc1ccc2c(c1)C(=O)c1ccccc1-2,90.3,59.5*,-0.7,4.8,3.7,23.8,67.8*,26.1*
CCCCOc1cccc(C(=O)Nc2ccc(S(=O)(=O)Nc3nnc(CC)s3)cc2)c1,97.1,79.8*,-0.1,-2.5,9.6,5.5,73.2*,37.1*
O=C(CSc1ccc(Cl)cc1)NC1=NN(c2ccccc2)C(=O)C1,99.9,54.9*,-1.7,-7.1,7.7,24.6,26.6,10.3*
COc1ccccc1NS(=O)(=O)c1cc(NC(=O)C(C)C)ccc1N1CCCCC1,123.1,6.3,-0.6,-8.0,10.0,-4.0,x,x
CN1/C(=C\C(=O)Nc2ccc(Br)cc2)C(C)(C)c2ccccc21,83.1,-0.1,1.4,-12.1,2.0,-4.6,x,x
COc1cc(Cl)c(C)cc1NC(=O)CSCC#N,98.2,2.3,-1.1,-1.8,2.7,4.6,x,x
COc1ccc(OC)c(/C=C2\Oc3cc(OCC(=O)N4CC(O)C[C@H]4C(=O)O)ccc3C2=O)c1 (stereo partly specified),102.9,41.6*,4.0,-5.3,-4.3,-0.3,33.4,5.9*
COCCNC(=O)C1(C)CCCN(C(=O)c2ccccc2)C1 (stereo unspecified),x,0.6,0.9,-1.5,-2.0,x,x,x
CCN(CC)CC(O)CNc1ccnc2c(Cl)ccc(Cl)c12 (stereo unspecified),99.2,2.9,1.3,-1.6,-3.2,2.1,x,x
Oc1ccc(C2Nc3cccc4cccc(c34)N2)c(O)c1,98.5,75.4*,3.2,1.8,21.7,8.6,64.5*,44.2*
Cc1cc(N2C(=O)C(O)=C(C(=O)c3cc4ccccc4o3)C2c2ccc(Cl)cc2)no1 (stereo unspecified),96.7,56.4*,0.5,-0.7,13.4,14.2,74.8*,38.3*
CCOC(=O)C1CCCN(C(=O)c2cc(-c3ccco3)nc3ccccc23)C1 (stereo unspecified),84.3,38.7*,0.6,-1.8,22.9,3.7,32.5,15.4*
Cc1ccc(CN2CCC2(C)C(=O)NC2CCc3ccccc32)cc1 (stereo unspecified),x,0.4,-0.5,-1.8,2.0,x,x,x
O=C1C(c2cc(=O)c3ccccc3[nH]2)=C(O)c2ccccc21,93.5,62.5*,2.6,-8.2,-2.9,6.4,35.7*,8.5*
O=C(O)Cn1nnc(-c2ccc(OCc3ccccc3Cl)cc2)n1,94.5,38.8*,-0.9,x,x,-3.0,25.7,3.1
